In PubChem BioAssay:
Activity calls are given as the source filed them. Unless noted, how the calls were made is not given here.

Key:
[1] = test system: Wnt5a (protein binding on small-molecule microarray); assay: small molecules binding Wnt5a protein – biophysical, small-molecule microarray, 635/667 nm fluorescence, primary screen (AID 1142); conditions: 635 nm fluorescence, higher = more signal;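 further: fluorescence read at 667 nm with signal to noise per printed feature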
[2] = ATP-based viability of Huh7 replicon cells – cell-based, CellTiter-Glo luminescence, basal, 48 h, cytotoxicity control for HCV replication inhibitor project, primary screen (AID 1143); conditions: higher = more signal, called active from +8 up or from −8 down;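 further: Huh7 hepatoma cells carrying a hepatitis C replication reporter with no stimulus; test concentration not given here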
[3] = Pseudomonas biofilm growth suppression – PAO1 strain, BacTiter-Glo luminescence, LB-PBS, primary screen (AID 1144); conditions: P. aeruginosa PAO1 biofilm, 12 h, higher = more signal
[4] = basal CRE-LacZ reporter activity in PC12 – cell-based, unstimulated, primary screen (AID 1145); conditions: no forskolin, luminescence, 4.5 h, higher = more signal, called active from +8 up or from −8 down
[5] = forskolin-driven CRE-LacZ activity in PC12 – cell-based, CRE-LacZ reporter, forskolin-stimulated, primary screen (AID 1146); conditions: luminescence, 4.5 h, higher = more signal, called active from +8 up or from −8 down;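 further: PC12 cells with 6xCRE LacZ reporter stimulated by forskolin 10 µM; beta-galactosidase reporter signal reflecting CREB driven transcription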
[6] = biological target: Streptavidin (Streptomyces avidinii) (UniProt P22629); assay: compounds binding control protein streptavidin – biophysical, small-molecule microarray, 635/667 nm fluorescence, artefact control for SMM compound annotation, primary screen (AID 1147); conditions: higher = more signal;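 further: signal reflects streptavidin binding to arrayed compounds as a control protein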
Chain of Streptavidin (Streptomyces avidinii) (P22629 whole entry, looked up): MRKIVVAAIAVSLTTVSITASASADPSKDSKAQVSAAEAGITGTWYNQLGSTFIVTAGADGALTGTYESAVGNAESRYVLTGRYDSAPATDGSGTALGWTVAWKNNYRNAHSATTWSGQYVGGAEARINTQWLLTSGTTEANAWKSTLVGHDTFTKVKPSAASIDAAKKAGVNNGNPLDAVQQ

[7] = probe aInhba binding on compound microarray – biochemical, small-molecule microarray, 635/667 nm fluorescence, primary screen (AID 1148); conditions: higher = more signal;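 further: score merges 667nm spot fluorescence with signal-to-noise for antibody binding to printed compounds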
Torsin-1A (Homo sapiens) [8] = biological target: Torsin-1A (Homo sapiens) (UniProt O14656); assay: TOR1A wild-type binding on microarray – cell lysate, small-molecule microarray, lysate, 635/667 nm, primary screen (AID 1149); conditions: COS7 hTOR1A-WT lysate, 635 nm fluorescence, higher = more signal
Chain of Torsin-1A (Homo sapiens) (O14656 whole entry, looked up): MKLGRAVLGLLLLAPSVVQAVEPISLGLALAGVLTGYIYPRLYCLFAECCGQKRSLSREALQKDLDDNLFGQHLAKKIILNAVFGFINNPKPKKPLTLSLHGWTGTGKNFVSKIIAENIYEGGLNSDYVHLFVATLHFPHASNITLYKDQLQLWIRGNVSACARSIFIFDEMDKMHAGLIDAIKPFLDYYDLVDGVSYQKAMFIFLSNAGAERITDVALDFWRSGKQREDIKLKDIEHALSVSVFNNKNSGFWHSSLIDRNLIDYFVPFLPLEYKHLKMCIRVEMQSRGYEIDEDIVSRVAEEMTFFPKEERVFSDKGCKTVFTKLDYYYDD

Torsin-1A (Homo sapiens) [9] = biological target: Torsin-1A (Homo sapiens) (UniProt O14656); assay: torsin A mutant lysate binding on microarrays – cell lysate, small-molecule microarray, COS7 lysate, 635/667 nm fluorescence, primary screen (AID 1150); conditions: COS7 hTOR1A mutant lysate, 635 nm fluorescence, higher = more signal;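 further: score pools 667 nm emission and signal to noise measuring lysate protein binding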
[10] = test system: Sonic hedgehog protein (Shh); assay: Sonic hedgehog microarray binding compounds – biochemical, small-molecule microarray, 635/667 nm fluorescence, primary screen (AID 1151); conditions: 635 nm fluorescence, higher = more signal;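 further: Shh protein binding to compounds spotted on small-molecule microarray slides; score combines spot fluorescence intensity with signal-to-noise across triplicate slides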
[11] = optical density shifts of acrAB sulA E. coli – strain DRC41, OD650, 48 h, E. coli filamentation inducer project, primary screen (AID 1152); conditions: higher = more signal, called active from +8 up or from −8 down;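 further: E. coli MC1000 strain DRC41 lacking acrAB efflux pump and sulA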
[12] = probe aLefty1 binding on compound microarray – biochemical, small-molecule microarray, 635/667 nm fluorescence, primary screen (AID 1153); conditions: higher = more signal;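 further: score merges spot fluorescence with signal-to-noise ratio from the scanned slide images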
[13] = plasmodial surface anion channel blockers, osmotic lysis – cell-based, P. falciparum Indochina, OD700, 1 h, primary screen (AID 1154); conditions: P. falciparum Indochina infected RBC osmotic lysis, higher = more signal, called active from +8 up or from −8 down
[14] = plasmodial surface anion channel blockers, osmotic lysis – cell-based, P. falciparum Indochina, OD700, 2 h, primary screen (AID 1155);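 further: lysis reports solute entry through the parasite surface anion channel PSAC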; conditions: P. falciparum Indochina infected erythrocytes, higher = more signal, called active from +8 up or from −8 down
[15] = changes in parasitized red cell lysis, either direction – P. falciparum Indochina, OD700, 3 h, PSAC antagonist project, primary screen (AID 1156); conditions: P. falciparum-infected erythrocytes, osmotic lysis, higher = more signal, called active from +8 up or from −8 down
[16] = plasmodial surface anion channel blockers, osmotic lysis – cell-based, P. falciparum Indochina, OD700, 18 h, primary screen (AID 1157); conditions: P. falciparum Indochina infected erythrocytes, osmotic lysis OD700, 18 h; higher = more signal, called active from +8 up or from −8 down
[17] = S6 kinase pathway phospho-S6 level changes – cell-based, A549, cytoblot, luminescence, serum-stimulated, primary screen (AID 1158); conditions: 5 h, higher = more signal;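 further: serum-stimulated A549 lung adenocarcinoma cells; signal is phosphorylated S6 detected by cytoblot immunostaining with HRP secondary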
[18] = biological target: NADPH oxidase 2 (Homo sapiens) (UniProt P04839); assay: compounds shifting NOX2 Amplex Red fluorescence – cell-based, HEK293-NOX2, PMA-stimulated, NOX inhibitor project, primary screen (AID 1159); conditions: 45 min, higher = more signal, called active from +8 up or from −8 down; further: test concentration not given here
Chain of NADPH oxidase 2 (Homo sapiens) (P04839 whole entry, looked up): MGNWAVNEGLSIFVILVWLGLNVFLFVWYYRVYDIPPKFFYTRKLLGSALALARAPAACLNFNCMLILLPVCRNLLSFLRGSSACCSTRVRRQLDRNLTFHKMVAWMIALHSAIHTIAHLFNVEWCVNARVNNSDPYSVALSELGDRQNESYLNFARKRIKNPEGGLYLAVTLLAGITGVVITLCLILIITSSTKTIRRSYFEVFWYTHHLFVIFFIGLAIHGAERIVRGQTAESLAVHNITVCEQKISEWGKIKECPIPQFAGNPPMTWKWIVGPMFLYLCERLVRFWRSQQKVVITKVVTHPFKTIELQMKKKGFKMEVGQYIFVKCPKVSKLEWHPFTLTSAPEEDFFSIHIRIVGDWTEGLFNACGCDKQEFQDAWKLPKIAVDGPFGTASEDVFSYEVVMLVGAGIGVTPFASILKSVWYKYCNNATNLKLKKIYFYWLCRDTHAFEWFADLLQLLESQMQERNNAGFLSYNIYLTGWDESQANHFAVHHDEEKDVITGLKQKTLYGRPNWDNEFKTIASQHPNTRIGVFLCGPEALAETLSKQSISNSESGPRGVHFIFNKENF

[19] = biological target: NADPH oxidase 4 (Homo sapiens) (UniProt Q9NPH5); assay: compounds shifting NOX4 Amplex Red fluorescence – cell-based, HEK293-NOX4, tetracycline-induced, NOX inhibitor project, primary screen (AID 1160); conditions: HEK293-NOX4, Amplex Red H2O2 fluorescence, 45 min; higher = more signal, called active from +8 up or from −8 down
Chain of NADPH oxidase 4 (Homo sapiens) (Q9NPH5 whole entry, looked up): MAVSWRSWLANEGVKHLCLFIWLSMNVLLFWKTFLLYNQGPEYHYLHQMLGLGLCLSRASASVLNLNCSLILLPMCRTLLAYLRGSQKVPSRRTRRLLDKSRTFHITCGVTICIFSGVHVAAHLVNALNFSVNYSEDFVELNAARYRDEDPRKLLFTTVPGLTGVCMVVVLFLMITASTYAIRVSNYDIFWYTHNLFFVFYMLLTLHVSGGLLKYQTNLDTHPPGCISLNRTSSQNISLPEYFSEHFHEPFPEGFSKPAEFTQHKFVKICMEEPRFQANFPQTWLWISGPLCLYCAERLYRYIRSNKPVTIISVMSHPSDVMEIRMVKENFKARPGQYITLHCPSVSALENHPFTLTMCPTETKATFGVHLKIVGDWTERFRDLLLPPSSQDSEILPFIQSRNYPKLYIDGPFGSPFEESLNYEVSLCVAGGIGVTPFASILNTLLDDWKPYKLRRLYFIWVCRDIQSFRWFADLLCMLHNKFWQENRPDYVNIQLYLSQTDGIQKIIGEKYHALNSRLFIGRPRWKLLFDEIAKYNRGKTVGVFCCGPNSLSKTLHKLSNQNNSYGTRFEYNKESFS

[20] = biological target: NADPH oxidase 5 (Homo sapiens) (UniProt Q96PH1); assay: compounds shifting NOX5 Amplex Red fluorescence – cell-based, HEK293-NOX5, NOX inhibitor project, primary screen (AID 1161); conditions: HEK293-NOX5, ionomycin, 45 min, higher = more signal
Chain of NADPH oxidase 5 (Homo sapiens) (Q96PH1 whole entry, looked up): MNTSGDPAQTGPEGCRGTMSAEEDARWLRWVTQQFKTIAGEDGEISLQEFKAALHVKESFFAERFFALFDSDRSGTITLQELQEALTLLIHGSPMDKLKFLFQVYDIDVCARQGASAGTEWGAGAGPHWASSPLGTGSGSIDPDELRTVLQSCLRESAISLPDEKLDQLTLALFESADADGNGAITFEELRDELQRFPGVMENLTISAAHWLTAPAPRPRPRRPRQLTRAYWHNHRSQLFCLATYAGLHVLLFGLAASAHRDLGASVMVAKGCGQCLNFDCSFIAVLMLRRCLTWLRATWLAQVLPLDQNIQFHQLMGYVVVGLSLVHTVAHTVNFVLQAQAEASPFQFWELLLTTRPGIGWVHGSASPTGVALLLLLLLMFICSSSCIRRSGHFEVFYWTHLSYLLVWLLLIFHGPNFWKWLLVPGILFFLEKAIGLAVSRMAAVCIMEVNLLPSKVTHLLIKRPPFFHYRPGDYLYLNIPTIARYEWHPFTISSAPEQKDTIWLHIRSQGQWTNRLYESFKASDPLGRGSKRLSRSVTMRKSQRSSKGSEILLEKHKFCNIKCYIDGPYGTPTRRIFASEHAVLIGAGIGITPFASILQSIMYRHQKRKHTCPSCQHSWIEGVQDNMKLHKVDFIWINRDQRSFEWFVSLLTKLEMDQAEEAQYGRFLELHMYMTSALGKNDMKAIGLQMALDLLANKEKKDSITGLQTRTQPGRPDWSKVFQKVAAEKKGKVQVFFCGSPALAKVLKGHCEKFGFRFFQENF

COC(=O)[C@@H]1CC[C@H](C)[C@@H](c2ccc(C)cc2)N1C(=O)c1ccc(C=NO[C@H](C)c2cn([C@H](CO)Cc3ccccc3)nn2)cc1
composite z-score [1]: 0.247
z-score [2]: -0.63 (inactive)
z-score [3]: 0.0292 (inactive)
z-score [4]: 8.24 (active)
z-score [5]: 0.371 (inactive)
composite z-score [6]: 0.0407
composite z-score [7]: 0.288
composite z-score (Torsin-1A (Homo sapiens) [8]): 0.278
composite z-score (Torsin-1A (Homo sapiens) [9]): 0.277
composite z-score [10]: 0.682
z-score [11]: -0.25 (inactive)
composite z-score [12]: 0.342
z-score [13]: 18.8 (active)
z-score [14]: 2.92 (inactive)
z-score [15]: 1.91 (inactive)
z-score [16]: 1.25 (inactive)
z-score [17]: -0.0872
z-score [18]: -0.0504 (inactive)
z-score [19]: -0.591 (inactive)
z-score [20]: -1.71

CCOC(=O)[C@H](Cc1ccccc1)NC(=O)CCC1CC(OC(=O)NCc2ccc3c(c2)OCO3)CC2(CCCC(COC(=O)NCCc3ccccc3OC)O2)O1 (stereo not given in full)
composite z-score [1]: 0.296
z-score [2]: -0.415 (inactive)
z-score [3]: 0.8 (inactive)
z-score [4]: 17.2 (active)
z-score [5]: 0.109 (inactive)
composite z-score [6]: 1.19
composite z-score [7]: -0.0937
composite z-score (Torsin-1A (Homo sapiens) [8]): 0.479
composite z-score (Torsin-1A (Homo sapiens) [9]): 0.252
composite z-score [10]: 0.995
z-score [11]: -0.567 (inactive)
composite z-score [12]: -0.0547
z-score [13]: 1.3 (inactive)
z-score [14]: 0.627 (inactive)
z-score [15]: -0.451 (inactive)
z-score [16]: 0.222 (inactive)
z-score [17]: -0.254
z-score [18]: 0.799 (inactive)
z-score [19]: -1.05 (inactive)
z-score [20]: 1.28

CCOC(=O)[C@H](CC(C)C)NC(=O)CCC1CC(OC(=O)NCc2ccc3c(c2)OCO3)CC2(CCCC(COC(=O)NCCCN3CCCC3=O)O2)O1 (stereo not given in full)
composite z-score [1]: 0.353
z-score [2]: -0.255 (inactive)
z-score [3]: -0.767 (inactive)
z-score [4]: 0.0167 (inactive)
z-score [5]: -0.413 (inactive)
composite z-score [6]: 0.657
composite z-score [7]: 0.0154
composite z-score (Torsin-1A (Homo sapiens) [8]): 0.232
composite z-score (Torsin-1A (Homo sapiens) [9]): 0.92
composite z-score [10]: 1.74
z-score [11]: 0.015 (inactive)
composite z-score [12]: 0.0004
z-score [13]: 1.08 (inactive)
z-score [14]: 0.448 (inactive)
z-score [15]: -0.447 (inactive)
z-score [16]: 0.003 (inactive)
z-score [17]: 0.375
z-score [18]: 0.242 (inactive)
z-score [19]: 0.187 (inactive)
z-score [20]: 0.32

CCOC(=O)[C@H](CC(C)C)NC(=O)CCC1CC(OC(=O)NCc2cccc3ccccc23)CC2(CCCC(COC(=O)NCCc3ccc(Cl)cc3)O2)O1 (stereo not given in full)
composite z-score [1]: 0.0502
z-score [2]: -0.933 (inactive)
z-score [3]: -1.39 (inactive)
z-score [4]: -0.707 (inactive)
z-score [5]: -1.17 (inactive)
composite z-score [6]: 0.614
composite z-score [7]: -0.0987
composite z-score (Torsin-1A (Homo sapiens) [8]): 0.549
composite z-score (Torsin-1A (Homo sapiens) [9]): 0.372
composite z-score [10]: 0.728
z-score [11]: 0.692 (inactive)
composite z-score [12]: -0.14
z-score [13]: 3.31 (inactive)
z-score [14]: 0.0962 (inactive)
z-score [15]: -0.837 (inactive)
z-score [16]: -0.466 (inactive)
z-score [17]: 0.367
z-score [18]: 0.274 (inactive)
z-score [19]: 0.623 (inactive)
z-score [20]: 1.24

C[C@@H](ON=C1[C@H]2CCn3c(=O)n(-c4ccccc4)c(=O)n3[C@H]2[C@H](O)[C@@H]2O[C@H]12)c1cn([C@@H]2COC[C@H]2O)nn1
composite z-score [1]: 0.134
z-score [2]: 0.981 (inactive)
z-score [3]: 0.58 (inactive)
z-score [4]: 0.085 (inactive)
z-score [5]: 0.258 (inactive)
composite z-score [6]: 0.189
composite z-score [7]: 0.0028
composite z-score (Torsin-1A (Homo sapiens) [8]): 0.436
composite z-score (Torsin-1A (Homo sapiens) [9]): 0.63
composite z-score [10]: 0.438
z-score [11]: -0.212 (inactive)
composite z-score [12]: -0.255
z-score [13]: 0.595 (inactive)
z-score [14]: 0.277 (inactive)
z-score [15]: 0.0251 (inactive)
z-score [16]: 0.122 (inactive)
z-score [17]: -0.574
z-score [18]: -0.183 (inactive)
z-score [19]: -0.242 (inactive)
z-score [20]: -0.461

C#CCCCON=C1[C@H]2CCn3c(=O)n(C)c(=O)n3[C@H]2[C@H](O)[C@@H]2O[C@H]12
composite z-score [1]: 0.119
z-score [2]: 0.119 (inactive)
z-score [3]: 0.806 (inactive)
z-score [4]: 0.523 (inactive)
z-score [5]: -0.149 (inactive)
composite z-score [6]: 0.38
composite z-score [7]: 0.0471
composite z-score (Torsin-1A (Homo sapiens) [8]): 0.326
composite z-score (Torsin-1A (Homo sapiens) [9]): 0.693
composite z-score [10]: 0.837
z-score [11]: 0.117 (inactive)
composite z-score [12]: 0.126
z-score [13]: -0.611 (inactive)
z-score [14]: 0.147 (inactive)
z-score [15]: -0.354 (inactive)
z-score [16]: 0.0334 (inactive)
z-score [17]: -0.0228
z-score [18]: -0.0249 (inactive)
z-score [19]: -0.124 (inactive)
z-score [20]: 0.71

CCOC(=O)[C@H](CC(C)C)NC(=O)CCC1CC(OC(=O)NCCc2ccc(F)cc2)CC2(CCCC(COC(=O)NCCc3ccccc3OC)O2)O1 (stereo not given in full)
composite z-score [1]: 0.145
z-score [2]: -0.451 (inactive)
z-score [3]: -0.256 (inactive)
z-score [4]: 1.64 (inactive)
z-score [5]: 0.135 (inactive)
composite z-score [6]: 0.805
composite z-score [7]: -0.0736
composite z-score (Torsin-1A (Homo sapiens) [8]): 0.0877
composite z-score (Torsin-1A (Homo sapiens) [9]): 0.528
composite z-score [10]: 0.567
z-score [11]: -0.501 (inactive)
composite z-score [12]: -0.0603
z-score [13]: -1.58 (inactive)
z-score [14]: -0.344 (inactive)
z-score [15]: -0.17 (inactive)
z-score [16]: -0.142 (inactive)
z-score [17]: -0.0491
z-score [18]: 0.00967 (inactive)
z-score [19]: 0.15 (inactive)
z-score [20]: -0.0222

CCN1C(=O)[C@H]2[C@H]3[C@H](O)[C@H](O)CC(=O)[C@H]3CC[C@H]2C1=O
composite z-score [1]: 0.113
z-score [2]: 0.89 (inactive)
z-score [3]: -0.212 (inactive)
z-score [4]: -0.293 (inactive)
z-score [5]: -0.733 (inactive)
composite z-score [6]: -0.0154
composite z-score [7]: -0.225
composite z-score (Torsin-1A (Homo sapiens) [8]): 1.06
composite z-score (Torsin-1A (Homo sapiens) [9]): 0.386
composite z-score [10]: 0.593
z-score [11]: 0.115 (inactive)
composite z-score [12]: -0.0603
z-score [13]: -0.0957 (inactive)
z-score [14]: 0.143 (inactive)
z-score [15]: -0.669 (inactive)
z-score [16]: 0.0097 (inactive)
z-score [17]: -0.276
z-score [18]: -0.676 (inactive)
z-score [19]: 0.471 (inactive)
z-score [20]: -0.156

CC(C)CON=C1C[C@@H](O)[C@@H](O)[C@@H]2[C@@H]3C(=O)N(c4ccc(F)cc4F)C(=O)[C@@H]3CC[C@H]12
composite z-score [1]: 0.0062
z-score [2]: -0.86 (inactive)
z-score [3]: -0.359 (inactive)
z-score [4]: -1.29 (inactive)
z-score [5]: -0.907 (inactive)
composite z-score [6]: 0.9
composite z-score [7]: -0.243
composite z-score (Torsin-1A (Homo sapiens) [8]): 0.224
composite z-score (Torsin-1A (Homo sapiens) [9]): -0.0086
composite z-score [10]: 1.25
z-score [11]: -0.619 (inactive)
composite z-score [12]: 0.144
z-score [13]: 1.17 (inactive)
z-score [14]: -0.996 (inactive)
z-score [15]: 0.12 (inactive)
z-score [16]: -1.09 (inactive)
z-score [17]: -0.0969
z-score [18]: -1.13 (inactive)
z-score [19]: 0.632 (inactive)
z-score [20]: 0.178
